Measurements reported in paper PMC6792352, “Limited Chemical Structural Diversity Found to Modulate Thyroid Hormone Receptor in the Tox21 Chemical Library” (Environmental Health Perspectives, 2019).
Where a name gives a salt, the structure may show the parent alone.

These compounds were tested on thyroid hormone receptor (endogenous TRα and TRβ). Conditions: read-out: Average AC50 (uM) GH3-TRE-Antag, antagonist mode, 1 nM T3, no GH3 cytotoxicity hit.
Set-up: species or system GH3-TRE-Luc (rat pituitary); GH3-TRE-Luc luciferase reporter, antagonist mode against 1 nM T3, loss of signal, qHTS
`OC(CN1CCC(Cc2ccc(F)cc2)CC1)c1ccc(Cl)cc1` (stereo not shown) [Eliprodil] gave an AC50 of 19.5 µM.
With `CCc1ccc(C(=O)C(C)CN2CCCCC2)cc1` (stereo not shown) [Eperisone hydrochloride] the AC50 was 38.3 µM.
In the case of `O=C1/C(=C/c2cccs2)CCC/C1=C\c1cccs1` [Tenylidone], the AC50 is reported as 46.5 µM.
With `c1ccc2c(c1)Oc1ccccc1S2` [Phenoxathiin] the AC50 was over 90 µM.
With `C#C[C@]1(O)CC[C@H]2[C@@H]3CCc4cc(OC)ccc4[C@H]3CC[C@@]21C` [Mestranol] the AC50 was 21.8 µM.
For `CCCC[C@H](CC)COC(=O)/C=C/c1ccc(OC)cc1` [Octinoxate], the AC50 was over 50 µM.
In the case of `CC(C)Oc1ccc2c(=O)c(-c3ccccc3)coc2c1` [Ipriflavone], the AC50 is reported as 25 µM.
In the case of `CCOC(CN1CCN(CC(C)C(=O)c2ccccc2)CC1)c1ccccc1` (stereo not shown) [Eprazinone dihydrochloride], the AC50 is reported as 32.1 µM.
`CCCCCc1ccc(N)cc1` [4-Pentylaniline] gave an AC50 of 47.1 µM.
Work on `COC(=O)[C@H](c1ccccc1Cl)N1CCc2sccc2C1` [Clopidogrel hydrogen sulfate] yielded an AC50 of 45.8 µM.
Work on `Oc1c(I)cc(I)c2cccnc12` [Iodoquinol] yielded an AC50 of 11.5 µM.
`Cc1c(OCC(F)(F)F)ccnc1C[S+]([O-])c1nc2ccccc2[nH]1` (stereo not shown) [Lansoprazole] was tested, and the AC50 was over 50 µM.
In the case of `COc1cc([C@@H]2c3cc4c(cc3[C@@H](O[C@@H]3O[C@@H]5CO[C@@H](C)O[C@H]5[C@H](O)[C@H]3O)[C@H]3COC(=O)[C@H]23)OCO4)cc(OC)c1OP(=O)(O)O` [Etoposide phosphate], the AC50 is reported as 21 µM.
Compound `CCCc1c(OCCCOc2ccc(OCC(=O)O)cc2)ccc(C(C)=O)c1O` [4-[3-(4-Acetyl-3-hydroxy-2-propylphenoxy)propoxy]phenoxy-acetic acid] has an AC50 of 85.9 µM.
With `CC(=O)Oc1ccc(C2(c3ccc(OC(C)=O)cc3)C(=O)Nc3ccccc32)cc1` [Oxyphenisatin acetate] the AC50 was over 50 µM.
In the case of `CC(=O)Oc1ccc(C2(c3ccc(OC(C)=O)cc3)Oc3ccccc3NC2=O)cc1` [Bisoxatin acetate], the AC50 is reported as 3.76 µM.
`CCCC1O[C@@H]2C[C@H]3[C@@H]4CCC5=CC(=O)C=C[C@]5(C)[C@H]4[C@@H](O)C[C@]3(C)[C@]2(C(=O)CO)O1` (stereo partly shown) [Budesonide] gave an AC50 of over 50 µM.
Work on `CCCCCc1ccc(C)cc1O` [Amylmetacresol] yielded an AC50 of 23.6 µM.
`CC/C=C(\C(=O)N[C@@H]1C(=O)N2C(C(=O)OCOC(=O)C(C)(C)C)=C(COC(N)=O)CS[C@H]12)c1csc(N)n1` [Cefcapene pivoxil hydrochloride] gave an AC50 of 49.5 µM.
Compound `Cc1c(F)c(F)c(COC(=O)[C@H]2[C@@H](/C=C(\Cl)C(F)(F)F)C2(C)C)c(F)c1F` (racemic) [Tefluthrin] has an AC50 of 59.6 µM.
With `CCC(=O)O[C@]1(C(=O)CCl)[C@@H](C)C[C@H]2[C@@H]3C[C@H](F)C4=CC(=O)C=C[C@]4(C)[C@@]3(F)[C@@H](O)C[C@@]21C` [Halobetasol propionate] the AC50 was 42.4 µM.
With `CO[C@@H]1[C@H](OC(=O)/C=C/C=C/C=C/C=C/C(=O)O)CC[C@]2(CO2)[C@H]1[C@@]1(C)O[C@@H]1CC=C(C)C` [Fumagillin] the AC50 was 0.0177 µM.
`C=CC(C)(CCC=C(C)C)OC(=O)/C=C/c1ccccc1` (stereo not shown) [Linalyl cinnamate] gave an AC50 of 73.9 µM.
`CCOC(=O)OC1=C(c2cc(C)ccc2C)C(=O)N[C@]12CC[C@@H](OC)CC2` [Spirotetramat] was tested, and the AC50 was 69.7 µM.
In the case of `CCCCC(CC)COC(=O)/C=C/c1ccc(OC)cc1` (stereo not drawn) [2-Ethylhexyl trans-4-methoxycinnamate], the AC50 is reported as over 90 µM.
`COc1cc2c(cc1N)oc1ccccc12` [2-Methoxy-3-aminodibenzofuran] was tested, and the AC50 was 84.6 µM.
`CC(C)c1cccc(C(C)C)c1O` [Propofol] was tested, and the AC50 was over 50 µM.
`CCCOC(=O)c1ccc(N)cc1` [Risocaine] gave an AC50 of 44.3 µM.
In the case of `CCC(=O)NCC[C@@H]1CCc2ccc3c(c21)CCO3` [Ramelteon], the AC50 is reported as 39.2 µM.
`CCC[C@@]1(CCc2ccccc2)CC(O)=C([C@H](CC)c2cccc(NS(=O)(=O)c3ccc(C(F)(F)F)cn3)c2)C(=O)O1` [Tipranavir] gave an AC50 of 36.8 µM.
Work on `CSc1nc(NC2CC2)nc(NC(C)(C)C)n1` [Cybutryne] yielded an AC50 of 67.1 µM.
Work on `CCCCCC(C=O)=Cc1ccccc1` [Pentylcinnamaldehyde] yielded an AC50 of over 50 µM.
With `CCCCOCCOC(=O)COc1cc(Cl)c(Cl)cc1Cl` [2,4,5-T-butotyl] the AC50 was 80.4 µM.
Compound `CCCCOC(=O)c1ccc(N)cc1` [Butyl 4-aminobenzoate] has an AC50 of 21.8 µM.
